Results on 41 compounds are retold here after PubChem BioAssay.

Assay [1] is described as follows: modulation of C. elegans fzo-1 (AID 1259413).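 Further: fzo-1 mutant C. elegans worms in liquid wells.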 The note with it: C. elegans fzo-1 modulator screen, mean read-out; stronger effect = higher value.
The target in assay [2] is Protein kinase 7 (PK7), Plasmodium falciparum 3D7 (PF3D7_0213400) (UniProt Q7YTF7). The experiment in a line: inhibition of Plasmodium PK7 catalytic activity – biochemical, TCAMS antimalarial set, Kinase-Glo luminescence (AID 1159587). Particulars: recombinant PfPK7, Kinase-Glo ATP depletion luminescence. For orientation: Kinase-Glo reads ATP consumption through a luciferase reaction.
Protein kinase 7 (PK7), Plasmodium falciparum 3D7 (PF3D7_0213400), sequence (Q7YTF7 1-343): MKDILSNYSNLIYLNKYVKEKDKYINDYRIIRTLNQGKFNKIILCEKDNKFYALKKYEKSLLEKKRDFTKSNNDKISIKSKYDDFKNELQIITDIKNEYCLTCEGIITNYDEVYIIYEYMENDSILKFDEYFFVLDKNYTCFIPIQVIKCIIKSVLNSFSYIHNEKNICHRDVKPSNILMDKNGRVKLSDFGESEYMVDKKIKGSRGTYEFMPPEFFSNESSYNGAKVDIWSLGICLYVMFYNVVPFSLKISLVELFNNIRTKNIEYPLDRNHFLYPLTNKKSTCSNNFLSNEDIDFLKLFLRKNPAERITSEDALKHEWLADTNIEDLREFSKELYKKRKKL

For assay [3], the target named is Calcium-dependent protein kinase 4 (Plasmodium falciparum (isolate 3D7)) (UniProt Q8IBS5). Nature of the assay: PfCDPK4 kinase inhibitors, biochemical, TCAMS library (AID 1159588; cut-off not given, nearly all actives have IC50 up to about 0.91 µM). The note with it: recombinant PfCDPK4, Kinase-Glo ATP depletion luminescence.
Calcium-dependent protein kinase 4 (Plasmodium falciparum (isolate 3D7)), sequence (Q8IBS5 whole entry, looked up): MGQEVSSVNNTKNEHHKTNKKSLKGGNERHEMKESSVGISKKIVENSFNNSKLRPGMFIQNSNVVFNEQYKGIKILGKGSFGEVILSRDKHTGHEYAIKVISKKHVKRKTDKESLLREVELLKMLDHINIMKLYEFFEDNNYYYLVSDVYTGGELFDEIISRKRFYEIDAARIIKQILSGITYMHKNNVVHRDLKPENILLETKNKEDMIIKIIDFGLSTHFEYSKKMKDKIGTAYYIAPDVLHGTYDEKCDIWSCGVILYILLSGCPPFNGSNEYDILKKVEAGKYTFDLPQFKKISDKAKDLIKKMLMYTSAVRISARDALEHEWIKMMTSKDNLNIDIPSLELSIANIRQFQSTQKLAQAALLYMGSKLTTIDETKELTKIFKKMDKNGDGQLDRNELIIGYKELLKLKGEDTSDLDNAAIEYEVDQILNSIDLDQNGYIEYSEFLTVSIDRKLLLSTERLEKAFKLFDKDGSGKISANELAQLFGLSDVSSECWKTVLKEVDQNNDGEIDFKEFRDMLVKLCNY
Assay [4] has as its system Aerobactin synthetase IucA (Klebsiella pneumoniae). The experiment in a line: inhibition of K. pneumoniae IucA enzyme – biochemical, Tocris library, absorbance (AID 1345561).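 Further: 100% = enzyme without compound and 0% = no enzyme.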 Particulars: purified IucA enzyme assay, absorbance (OD) read-out; stronger effect = lower value;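 tested at 8 µM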.
The nature of assay [5]: viability loss in pontine glioma line – cell-based, SU-DIPG-XIII, MIPE4.0, CellTiter-Glo, qHTS, dose response (AID 1347061; cut-off not given, nearly all actives have AC50 up to about 37 µM;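 further: cells exposed to compound for 48 hours before readout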). The note with it: CellTiter-Glo ATP luminescence. A general note: ATP-based viability assays read luminescence as a measure of living cells.
A short description of assay [6]: viability loss in pontine glioma line – cell-based, SU-DIPG-XVII, MIPE5.0, CellTiter-Glo, qHTS, dose response (AID 1347060; cut-off not given, nearly all actives have AC50 up to about 26 µM;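 on AC50: cells exposed to compound for 48 hours before viability readout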). Particulars: CellTiter-Glo ATP luminescence.
Assay [7] in a line: viability loss in pontine glioma line – cell-based, JHH-DIPG-1, MIPE4.0, CellTiter-Glo, qHTS, dose response (AID 1347062; cut-off not given, nearly all actives have AC50 up to about 27 µM;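 on AC50: cells exposed to compound for two days before readout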). The note with it: JHH-DIPG-1 viability, CellTiter-Glo ATP luminescence.
The nature of assay [8]: viability loss in pontine glioma line – cell-based, SU-DIPG-XIII, MIPE5.0, CellTiter-Glo, qHTS, dose response (AID 1347064; cut-off not given, nearly all actives have AC50 up to about 23 µM;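 further: cells exposed to compound for 48 hours before the viability read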). The note with it: CellTiter-Glo ATP luminescence.
A short description of assay [9]: EMT-state selective cytotoxicity in co-culture – imaging, PC-3E GFP, TEM4-18 mCherry, primary screen (AID 1345086;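 active means compounds killing one labelled cell type while sparing the other, by normalised counts and ratio limits, not self-fluorescent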;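 on all read-outs here: cells exposed to compound for 72 h before imaging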;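 on red/green cell ratio (normalised): normalised mesenchymal count divided by normalised epithelial count so high means epithelial killing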). The note with it: PC-3E GFP / TEM4-18 mCherry co-culture, imaging cell counts, at 1 µM; for red/green cell ratio (normalised): actives lie on both sides, counts scaled to control wells, 1 = unselective.
[10] abbreviates: measured here: epithelial PC-3E GFP cell survival.
Where [11] appears, read: measured here: mesenchymal TEM4-18 mCherry cell survival.

Where “and” joins values, the source holds several entries; their conditions need not be identical. Equal values may be shown once. Records with an inconclusive call do not appear. For some assays here: Entries with a potency or affinity are not part of this list. Calls of active or inactive are those of the source. Unless noted, how the calls were made is not given here. Starred links: 1 amine or outer side, 2 acyl side, 3 side chain; linkers in the order of their positions; H or OH if unused. Positions of bridges follow the written chain, without caps; N, C: chain ends. Non-standard residues stand in square brackets, D forms with d. Residues, ends and D or L forms follow the SMILES beside them. Chains are numbered I, II in the order given. Actinocin(9to1) = Cc1c2oc3c(C)ccc(C(=O)[*:1])c3nc-2c(C(=O)[*:2])c(N)c1=O; NMeV = CN[C@H](C(=O)O)C(C)C; Sar = CNCC(=O)O

As to `COc1cc(C)nc(-n2nc(C)cc2OC)n1`, the mean signal in assay [1] was 243 (inactive).

Regarding `CCN1CC(CCN2CCOCC2)C(c2ccccc2)(c2ccccc2)C1=O` (stereo unspecified), the mean signal in [1] was 250 (inactive).

Turning to `COc1cc(C(=O)NC2CCCNC2)cc(OC)c1OC` (stereo unspecified), in assay [1], the mean signal is 236 (inactive).

For `CCOC(=O)C1=C(C)NC(C)=C(C(=O)OCC)C1c1ccccc1/C=C/C(=O)OC(C)(C)C`, in [1], the mean signal was 249 (inactive).

Consider `COc1cc(C)c(Cc2cnc(N)nc2N)cc1OC`, for which the mean signal in assay [1] is 249 (inactive).

With `CCCc1c(OCCCCc2nn[nH]n2)ccc(C(C)=O)c1O`, the mean signal in [1] is 231 (inactive).

Turning to `CCCN1CCCC[C@H]1C(=O)Nc1c(C)cccc1C`, the mean signal in assay [1] is 274 (inactive).

As to `CN1CCN(C2=Nc3cc(F)ccc3Cc3ccccc32)CC1`, in assay [1], the mean signal was 248 (inactive).

In the case of `O=c1c(-c2ccccc2)c1-c1ccccc1`, the mean signal in assay [1] was 254 (inactive).

Take `Cc1c2oc3c(C)ccc(C(=O)N[C@@H]4C(=O)N[C@H](C(C)C)C(=O)N5CCC[C@H]5C(=O)N(C)CC(=O)N(C)[C@@H](C(C)C)C(=O)O[C@@H]4C)c3nc-2c(C(=O)N[C@@H]2C(=O)N[C@H](C(C)C)C(=O)N3CCC[C@H]3C(=O)N(C)CC(=O)N(C)[C@@H](C(C)C)C(=O)O[C@@H]2C)c(N)c1=O` (I: T[dV]P[Sar][NMeV] / II: T[dV]P[Sar][NMeV]; ester I:1-I:C, II:1-II:C; linker I:N-II:N via Actinocin(9to1)): the mean signal in assay [1] was 256 (inactive).

Consider `CN(C)CC[C@@H](c1ccc(Br)cc1)c1ccccn1`, for which the mean signal in assay [1] is 234 (inactive).

Consider `CCN(CC)Cc1cc(Nc2ccnc3cc(Cl)ccc23)ccc1O`, for which the result in [2] and in assay [3] was inactive.

`CC(=O)Nc1ccc(CC(=O)O)cc1`: the mean signal in [1] is 292 (inactive).

Regarding `CC(C)(O)c1ccccc1CC[C@@H](SCC1(CC(=O)O)CC1)c1cccc(/C=C/c2ccc3ccc(Cl)cc3n2)c1`, the mean signal in assay [1] was 259 (inactive).

Take `COC(=O)C1=C(C)NC(C)=C(C(=O)O[C@@H]2CCCN(Cc3ccccc3)C2)[C@@H]1c1cccc([N+](=O)[O-])c1`: in assay [1], the mean signal was 249 (inactive).

For `CN(Cc1cnc2nc(N)nc(N)c2n1)c1ccc(C(=O)N[C@@H](CCC(=O)O)C(=O)O)cc1`, the result in assay [2], in assay [3] and in assay [5] was inactive. For the same compound, the mean signal in assay [1] was 204 (inactive). In addition, the remaining activity in assay [4] is 114% (inactive).

For `CCCCc1ccc2nc(NC(=O)OC)[nH]c2c1`, the result in assay [2] and in assay [3] was inactive. In addition, in assay [6], the AC50 was 0.186 µM (active).

As to `COCc1c(C(C)C)nc(C(C)C)c(/C=C/[C@@H](O)C[C@@H](O)CC(=O)O)c1-c1ccc(F)cc1`, the mean signal in [1] was 232 (inactive).

In the case of `CN(C)CC[C@@H](c1ccc(Cl)cc1)c1ccccn1`, in assay [1], the mean signal is 251 (inactive).

`COc1cc2c(Nc3ccc(Br)cc3F)ncnc2cc1OCC1CCN(C)CC1`: the outcome in assay [2] and in assay [3] was inactive. For the same compound, the AC50 is 6.61 µM (active) in assay [6], 3.72 µM (active) in assay [5], 16.6 µM (active) in [7] and 18.6 µM (active) in assay [8].

As to `CC(C(=O)O)c1ccc(CC2CCCC2=O)cc1` (stereo unspecified), the mean signal in assay [1] was 276 (inactive).

In the case of `Cc1[nH]cnc1CN1CCc2c(c3ccccc3n2C)C1=O`, the mean signal in assay [1] was 241 (inactive).

Regarding `CC(=O)OCC(=O)NCCCOc1cccc(CN2CCCCC2)c1`, the mean signal in assay [1] was 244 (inactive). Further, in assay [9], the red/green cell ratio (normalised) is 1.02 (inactive). Further, the normalised cell number in [9] (setting [10]) amounted to 0.98; in [9] (setting [11]), 1.

With `Nc1nc(N)nc(-c2cc(Cl)ccc2Cl)n1`, the mean signal in assay [1] is 297 (inactive). Also, the red/green cell ratio (normalised) in assay [9] was 1.01 (inactive). In addition, the values for the normalised cell number in assay [9] (setting [10]) and in assay [9] (setting [11]) were 1.08 and 1.09, respectively. Besides, in [4], the remaining activity was 103% (inactive). For the same compound, the result in assay [6], in assay [5] and in [7] was inactive.

Take `COc1cc2c(cc1OC)C(=O)C(CC1CCN(Cc3ccccc3)CC1)C2` (stereo unspecified): the mean signal in assay [1] is 214 (inactive). The red/green cell ratio (normalised) in [9] was 1.04 (inactive). The results for the normalised cell number in assay [9] (setting [10]) and in assay [9] (setting [11]) were 1.04 and 1.09, respectively.

Take `CC(Oc1c(Cl)cccc1Cl)C1=NCCN1` (stereo unspecified): the mean signal in assay [1] is 295 (inactive). In addition, the red/green cell ratio (normalised) in assay [9] was 1.37 (inactive). For the same compound, the normalised cell number in assay [9] (setting [10]) was 0.85; in [9] (setting [11]), 1.17.

`CCc1c(C)[nH]c2c1C(=O)C(CN1CCOCC1)CC2` (stereo unspecified): the mean signal in assay [1] was 257 (inactive). Besides, the red/green cell ratio (normalised) in assay [9] was 1.03 (inactive). Moreover, the normalised cell number is 0.94 in [9] (setting [10]) and 0.96 in [9] (setting [11]).

For `COc1ccc(CN2CCN(C(c3ccc(F)cc3)c3ccc(F)cc3)CC2)c(OC)c1OC`, the mean signal in assay [1] was 204 (inactive). Besides, in [9], the red/green cell ratio (normalised) is 1.08 (inactive). Moreover, the figures for the normalised cell number in [9] (setting [10]) and in [9] (setting [11]) were 0.96 and 1.03, respectively.

For `Oc1c(Cl)cc(Cl)c(Cl)c1Cc1c(O)c(Cl)cc(Cl)c1Cl`, the mean signal in assay [1] was 211 (inactive). In addition, the red/green cell ratio (normalised) in assay [9] is 0.64 (inactive). For the same compound, the normalised cell number was determined as 0.83 in assay [9] (setting [10]) and 0.53 in assay [9] (setting [11]).

For the compound `Nc1ccc(O)c(C(=O)O)c1`, in assay [1], the mean signal is 261 (inactive). Further, the red/green cell ratio (normalised) in assay [9] is 1.19 (inactive). Besides, the normalised cell number in assay [9] (setting [10]) turned out to be 1.04; in [9] (setting [11]) it was 1.24.

As for `Nc1nc2c(ncn2CCC(CO)CO)c(=O)[nH]1`, in assay [1], the mean signal is 282 (inactive). Besides, in [9], the red/green cell ratio (normalised) was 1 (inactive). For the same compound, the normalised cell number in assay [9] (setting [10]) and in assay [9] (setting [11]) was 0.96 each time.

With `CCOC(=O)OC(C)OC1=C(C(=O)Nc2ccccn2)N(C)S(=O)(=O)c2ccccc21` (stereo unspecified), the mean signal in assay [1] was 259 (inactive). Moreover, the red/green cell ratio (normalised) in [9] was 1.19 (inactive). The normalised cell number in [9] (setting [10]) was determined as 0.84; in assay [9] (setting [11]), 1.

In the case of `Cc1cccc(C)c1NC(=O)C(C)N` (stereo unspecified), the mean signal in [1] is 270 (inactive). Also, the red/green cell ratio (normalised) in assay [9] is 0.66 (inactive). For the same compound, the normalised cell number in assay [9] (setting [10]) was 1.32; in assay [9] (setting [11]), 0.88.

For `CC[N+](C)(CC)CCOC(=O)C(O)(c1ccccc1)C1CCCCC1` (stereo unspecified), in [1], the mean signal is 260 (inactive). Besides, in [9], the red/green cell ratio (normalised) is 0.95 (inactive). Also, the normalised cell number in assay [9] (setting [10]) is 1.13; in [9] (setting [11]) it was 1.07.

For `Clc1ccc2c(c1)CCc1cccnc1C2=C1CCNCC1`, the mean signal in assay [1] was 228 (inactive). The red/green cell ratio (normalised) in [9] was 0.84 (inactive) and 1.39 (inactive). For the same compound, the normalised cell number in [9] (setting [10]) is 1.16 and 0.83; in [9] (setting [11]) it was 0.98 and 1.15.

Regarding `O=C(CCNNC(=O)c1ccncc1)NCc1ccccc1`, the mean signal in [1] is 273 (inactive). Further, the red/green cell ratio (normalised) in assay [9] was 1.02 (inactive). Also, the results for the normalised cell number in assay [9] (setting [10]) and in assay [9] (setting [11]) were 1.02 and 1.04, respectively.

In the case of `Cc1cccc(C)c1OCC(C)N` (stereo unspecified), the mean signal in assay [1] is 227 (inactive). For the same compound, the red/green cell ratio (normalised) in assay [9] is 1.08 (inactive). Also, the normalised cell number was 1.13 in [9] (setting [10]) and 1.22 in [9] (setting [11]). Further, the remaining activity in assay [4] was 104% (inactive).

Take `O=C1CC2(CCCC2)CC(=O)N1CCCCN1CCN(c2ncccn2)CC1`: the mean signal in assay [1] is 228 (inactive). Moreover, the red/green cell ratio (normalised) in [9] was 1.04 (inactive). Moreover, the normalised cell number came to 1.05 in assay [9] (setting [10]) and 1.09 in assay [9] (setting [11]). Moreover, the remaining activity in assay [4] was 109% (inactive).

In the case of `C[n+]1ccccc1/C=N/O`, in assay [1], the mean signal is 252 (inactive). Moreover, the red/green cell ratio (normalised) in [9] was 0.85 (inactive). For the same compound, the results for the normalised cell number in [9] (setting [10]) and in assay [9] (setting [11]) were 1.37 and 1.16, respectively.

On to `COC(=O)C1=C(C)NC(C)=C(C(=O)OCC(C)C)C1c1ccccc1[N+](=O)[O-]` (stereo unspecified), for which the mean signal in assay [1] was 228 (inactive). Also, the red/green cell ratio (normalised) in assay [9] is 0.97 (inactive). Besides, the normalised cell number in assay [9] (setting [10]) was found to be 1.11; in assay [9] (setting [11]), 1.08.

As to `CN1CCN(C2=Nc3ccccc3Oc3ccc(Cl)cc32)CC1`, the mean signal in assay [1] was 262 (inactive). Moreover, the red/green cell ratio (normalised) in assay [9] is 0.99 (inactive). For the same compound, the normalised cell number came out at 1.1 in assay [9] (setting [10]) and 1.09 in assay [9] (setting [11]).

In general, remaining activity refers to the signal under treatment as a percentage of the control signal. What is called AC50 is the midpoint of the concentration-response curve, whichever way the signal moves.
